Where “and” joins values, the source holds several entries; their conditions need not be identical. Equal entries are not always repeated. Inconclusive results are not listed. Calls of active or inactive are those of the source. Calls come from the whole dose curve; as a rule, active = well fitted curve in the direction sought with a large enough effect in the repeat runs; inconclusive = weak or mixed curves; inactive = no such curve, though single readings can be large; an effect the other way counts as inactive or inconclusive.
Key:
[1] = Human pregnane X receptor (PXR) small molecule agonists, qHTS cell viability counter screen (AID 1346977); note: nearly all actives have a fitted effect of over 50% in size; note: potency is the fitted concentration of half-maximal effect
Summary of the method: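 Tox21 qHTS format; PXR-Luc HepG2, 2,000/well, charcoal-stripped FBS 5%. Cpd exposure 24hr. Read: CellTiter-Fluor fluorescence, multiplexed with luciferase.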

[2] = Caspase-3/7 induction in HepG2 cells by small molecules, qHTS assay (AID 1346978); note: nearly all actives have a fitted effect of over 15% in size; note: potency is the fitted concentration of half-maximal effect
Summary of the method: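 Caspase-3/7 induction was measured by Caspase-Glo 3/7 luminescence (30 min, room temperature) after a 17 hr compound exposure of wild-type HepG2 cells seeded at 2,000 per well and pre-incubated 5 hr.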

[3] = Caspase-3/7 induction in CHO-K1 cells by small molecules, qHTS assay (AID 1346980); note: nearly all actives have a fitted effect of over 15% in size; note: potency is the fitted concentration of half-maximal effect
Summary of the method: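 Luminescent Caspase-Glo 3/7 read (30min, room temperature) quantified apoptosis induction. Cells were wild-type CHO-K1, treated with compound for 17hr at 37 C and 5% CO2.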

[4] = Caspase-3/7 induction in HepG2 cells by small molecules, qHTS cell viability counter screen (AID 1346981); note: nearly all actives have a fitted effect of over 30% in size; note: potency is the fitted concentration of half-maximal effect
Summary of the method: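 After a 5-hr attachment period at 37 C and 5% CO2, wild-type HepG2 cells received compounds in DMSO. Sixteen hours later CellTiter-Fluor was dispensed and the fluorescent signal quantified after a further hour.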

[5] = target: Nuclear receptor subfamily 1 group I member 2 (Homo sapiens) (UniProt O75469); assay: Human pregnane X receptor (PXR) small molecule agonists, qHTS assay (AID 1346982); note: nearly all actives have a fitted effect of over 35% in size; note: potency is the fitted concentration of half-maximal effect
Chain of Nuclear receptor subfamily 1 group I member 2 (Homo sapiens) (O75469 whole entry, looked up): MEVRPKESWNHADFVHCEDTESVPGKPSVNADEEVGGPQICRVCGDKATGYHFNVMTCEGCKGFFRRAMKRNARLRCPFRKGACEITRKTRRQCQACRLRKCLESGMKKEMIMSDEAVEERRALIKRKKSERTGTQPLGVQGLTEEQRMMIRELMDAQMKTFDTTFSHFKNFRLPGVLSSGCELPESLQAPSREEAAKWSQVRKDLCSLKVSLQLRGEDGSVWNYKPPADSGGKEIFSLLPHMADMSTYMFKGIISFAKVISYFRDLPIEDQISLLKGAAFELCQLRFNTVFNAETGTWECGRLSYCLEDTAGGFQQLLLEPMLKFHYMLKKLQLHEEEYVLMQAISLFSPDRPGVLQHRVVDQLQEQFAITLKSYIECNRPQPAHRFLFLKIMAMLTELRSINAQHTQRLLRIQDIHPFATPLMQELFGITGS
Summary of the method: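 Tox21 qHTS; PXR-Luc HepG2; compounds pinned from DMSO; 24 hr, 37 C; ONE-Glo luciferase detection, 30 min room temperature.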

[6] = target: Cytochrome P450 2D6 (Homo sapiens) (UniProt P10635); assay: Cytochrome P450 Family 2 Subfamily D Member 6 (CYP2D6) small molecule antagonists: luciferase reporter qHTS assay (AID 1671196); note: nearly all actives have a fitted effect of over 50% in size; note: potency is the fitted concentration of half-maximal effect
Chain of Cytochrome P450 2D6 (Homo sapiens) (P10635 whole entry, looked up): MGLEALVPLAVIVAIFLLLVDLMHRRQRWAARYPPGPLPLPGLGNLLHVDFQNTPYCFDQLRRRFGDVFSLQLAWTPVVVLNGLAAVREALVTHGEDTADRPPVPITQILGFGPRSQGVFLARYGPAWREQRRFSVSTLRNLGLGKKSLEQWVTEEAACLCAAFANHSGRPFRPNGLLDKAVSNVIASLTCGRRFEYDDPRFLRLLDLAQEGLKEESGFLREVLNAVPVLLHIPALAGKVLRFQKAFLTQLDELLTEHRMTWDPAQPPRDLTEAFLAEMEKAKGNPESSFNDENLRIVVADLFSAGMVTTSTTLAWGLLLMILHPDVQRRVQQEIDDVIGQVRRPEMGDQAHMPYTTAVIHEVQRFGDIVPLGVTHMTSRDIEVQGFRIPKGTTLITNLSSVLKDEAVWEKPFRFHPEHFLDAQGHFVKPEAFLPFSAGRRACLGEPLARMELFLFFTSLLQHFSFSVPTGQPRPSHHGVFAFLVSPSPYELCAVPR
Summary of the method: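 Room-temperature luminescent CYP2D6 activity assay: compound preincubated 10 min with enzyme–substrate mix, NADPH-initiated reaction 1 h, detection reagent 20 min before reading.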

[7] = target: Cytochrome P450 2C19 (Homo sapiens) (UniProt P33261); assay: Cytochrome P450 Family 2 Subfamily C Member 19 (CYP2C19) small molecule antagonists: luciferase reporter qHTS assay (AID 1671197); note: nearly all actives have a fitted effect of over 65% in size; note: potency is the fitted concentration of half-maximal effect
Chain of Cytochrome P450 2C19 (Homo sapiens) (P33261 whole entry, looked up): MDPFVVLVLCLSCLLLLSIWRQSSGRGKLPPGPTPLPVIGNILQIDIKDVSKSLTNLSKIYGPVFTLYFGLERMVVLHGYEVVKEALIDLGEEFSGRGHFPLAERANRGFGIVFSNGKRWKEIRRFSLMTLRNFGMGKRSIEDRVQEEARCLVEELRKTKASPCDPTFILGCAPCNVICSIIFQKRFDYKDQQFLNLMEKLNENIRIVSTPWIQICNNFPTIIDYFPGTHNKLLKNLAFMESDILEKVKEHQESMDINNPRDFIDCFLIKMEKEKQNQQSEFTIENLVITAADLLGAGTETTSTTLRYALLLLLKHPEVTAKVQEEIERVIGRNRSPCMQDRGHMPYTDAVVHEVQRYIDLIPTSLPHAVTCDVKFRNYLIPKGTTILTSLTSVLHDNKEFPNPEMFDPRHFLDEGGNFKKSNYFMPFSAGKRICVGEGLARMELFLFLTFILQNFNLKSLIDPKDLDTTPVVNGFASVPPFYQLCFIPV
Summary of the method: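 Luminescent readout of CYP2C19 activity: luciferin product detected 20 min after adding detection reagent. Before that, compound and enzyme-substrate mix preincubated 10 min at room temperature; NADPH-regenerating system started a 1 h, 37C reaction. Ketoconazole as positive control.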

[8] = target: Cytochrome P450 2C9 (Homo sapiens) (UniProt P11712); assay: Cytochrome P450 Family 2 Subfamily C Member 9 (CYP2C9) small molecule antagonists: luciferase reporter qHTS assay (AID 1671198); note: nearly all actives have a fitted effect of over 50% in size; note: potency is the fitted concentration of half-maximal effect
Chain of Cytochrome P450 2C9 (Homo sapiens) (P11712 whole entry, looked up): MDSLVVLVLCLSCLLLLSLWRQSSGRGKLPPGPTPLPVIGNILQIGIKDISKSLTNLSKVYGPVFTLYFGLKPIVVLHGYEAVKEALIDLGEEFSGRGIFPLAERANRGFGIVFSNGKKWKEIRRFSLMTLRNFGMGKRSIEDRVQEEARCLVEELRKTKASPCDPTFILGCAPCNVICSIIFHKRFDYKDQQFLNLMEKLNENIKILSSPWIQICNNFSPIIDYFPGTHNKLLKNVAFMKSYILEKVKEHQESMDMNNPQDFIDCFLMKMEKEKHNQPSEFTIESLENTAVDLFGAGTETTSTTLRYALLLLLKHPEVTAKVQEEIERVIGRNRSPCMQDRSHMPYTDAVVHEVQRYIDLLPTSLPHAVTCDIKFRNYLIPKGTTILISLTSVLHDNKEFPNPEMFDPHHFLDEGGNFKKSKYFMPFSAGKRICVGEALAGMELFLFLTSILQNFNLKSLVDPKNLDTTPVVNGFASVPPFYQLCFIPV
Summary of the method: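 Enzyme-substrate mix preincubated with compound 10 min at room temperature; reaction started with NADPH regeneration solution, 1 h 37C. Luminescent luciferin product read after 20 min detection reagent.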

[9] = target: Voltage-gated inwardly rectifying potassium channel KCNH2 (Homo sapiens) (UniProt Q12809); assay: Human Ether-a-go-go-Related Gene (hERG) channel small molecule antagonists: fluorescence cell-based qHTS assay (AID 1671200); note: nearly all actives have a fitted effect of over 50% in size; note: potency is the fitted concentration of half-maximal effect
Chain of Voltage-gated inwardly rectifying potassium channel KCNH2 (Homo sapiens) (Q12809 whole entry, looked up): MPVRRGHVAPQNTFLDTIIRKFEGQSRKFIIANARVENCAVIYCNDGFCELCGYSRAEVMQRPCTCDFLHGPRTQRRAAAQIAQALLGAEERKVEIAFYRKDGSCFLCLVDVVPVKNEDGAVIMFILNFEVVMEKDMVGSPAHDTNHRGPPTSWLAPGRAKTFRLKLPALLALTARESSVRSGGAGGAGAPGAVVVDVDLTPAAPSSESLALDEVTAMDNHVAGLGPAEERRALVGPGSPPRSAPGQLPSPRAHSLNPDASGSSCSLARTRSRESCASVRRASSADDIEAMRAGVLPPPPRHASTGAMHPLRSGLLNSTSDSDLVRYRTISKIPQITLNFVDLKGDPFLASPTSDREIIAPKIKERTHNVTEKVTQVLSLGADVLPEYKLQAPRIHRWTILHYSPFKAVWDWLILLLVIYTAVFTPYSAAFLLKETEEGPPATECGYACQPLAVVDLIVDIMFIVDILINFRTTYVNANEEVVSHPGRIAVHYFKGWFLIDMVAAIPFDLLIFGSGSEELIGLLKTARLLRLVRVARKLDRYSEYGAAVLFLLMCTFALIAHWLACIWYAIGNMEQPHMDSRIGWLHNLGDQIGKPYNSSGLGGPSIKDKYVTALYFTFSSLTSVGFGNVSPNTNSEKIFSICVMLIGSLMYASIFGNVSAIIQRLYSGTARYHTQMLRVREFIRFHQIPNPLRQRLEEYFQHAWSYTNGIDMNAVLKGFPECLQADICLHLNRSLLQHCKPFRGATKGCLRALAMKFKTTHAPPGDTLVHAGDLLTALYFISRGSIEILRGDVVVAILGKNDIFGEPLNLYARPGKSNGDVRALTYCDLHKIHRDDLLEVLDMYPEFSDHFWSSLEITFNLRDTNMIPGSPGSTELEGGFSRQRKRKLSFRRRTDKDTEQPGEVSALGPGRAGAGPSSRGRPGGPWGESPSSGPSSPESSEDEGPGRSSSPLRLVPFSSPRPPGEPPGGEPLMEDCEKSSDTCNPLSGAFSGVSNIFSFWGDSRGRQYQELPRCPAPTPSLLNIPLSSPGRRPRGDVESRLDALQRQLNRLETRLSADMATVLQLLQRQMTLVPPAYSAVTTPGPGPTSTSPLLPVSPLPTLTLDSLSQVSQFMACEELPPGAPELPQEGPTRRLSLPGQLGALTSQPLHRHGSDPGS
Summary of the method: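 Kinetic two-minute fluorescence traces, sampled at 1 s, were collected following thallium stimulus of U2OS cells (1000 per well) that had been cultured overnight at 37 C and loaded with FluxOR II.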

[10] = Caspase-3/7 induction in CHO-K1 cells by small molecules, qHTS cell viability counter screen (AID 1346979); note: nearly all actives have a fitted effect of over 35% in size; note: potency is the fitted concentration of half-maximal effect
Summary of the method: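 CellTiter-Fluor viability check, qHTS format: wild-type CHO-K1, 16hr compound treatment, 1hr reagent incubation, fluorescence read.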

[11] = target: Cytochrome P450 3A4 (Homo sapiens) (UniProt P08684); assay: Cytochrome P450 Family 3 Subfamily A Member 4 (CYP3A4) small molecule antagonists: luciferase reporter qHTS assay (AID 1671201); note: nearly all actives have a fitted effect of over 50% in size; note: potency is the fitted concentration of half-maximal effect
Chain of Cytochrome P450 3A4 (Homo sapiens) (P08684 whole entry, looked up): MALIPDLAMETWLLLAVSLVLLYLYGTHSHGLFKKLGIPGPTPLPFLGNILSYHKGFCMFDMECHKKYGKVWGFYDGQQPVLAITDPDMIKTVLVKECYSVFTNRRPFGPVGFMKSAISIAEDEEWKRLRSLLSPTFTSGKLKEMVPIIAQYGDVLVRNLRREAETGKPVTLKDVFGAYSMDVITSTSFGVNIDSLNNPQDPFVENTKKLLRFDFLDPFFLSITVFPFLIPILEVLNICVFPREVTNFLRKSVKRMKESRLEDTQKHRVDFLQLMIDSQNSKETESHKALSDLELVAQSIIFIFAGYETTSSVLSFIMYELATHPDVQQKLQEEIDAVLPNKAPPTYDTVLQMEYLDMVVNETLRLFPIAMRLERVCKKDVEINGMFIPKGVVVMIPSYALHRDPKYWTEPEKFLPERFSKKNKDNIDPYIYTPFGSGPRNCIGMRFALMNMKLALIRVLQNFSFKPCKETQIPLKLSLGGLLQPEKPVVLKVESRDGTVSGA
Summary of the method: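 Proluciferin-to-luciferin conversion by CYP3A4, NADPH-regenerated, 1 h RT; luminescence read as RLU. Ketoconazole as control.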

[12] = target: Cytochrome P450 1A2 (Homo sapiens) (UniProt P05177); assay: Cytochrome P450 Family 1 Subfamily A Member 2 (CYP1A2) small molecule antagonists: luciferase reporter qHTS assay (AID 1671199); note: nearly all actives have a fitted effect of over 50% in size; note: potency is the fitted concentration of half-maximal effect
Chain of Cytochrome P450 1A2 (Homo sapiens) (P05177 whole entry, looked up): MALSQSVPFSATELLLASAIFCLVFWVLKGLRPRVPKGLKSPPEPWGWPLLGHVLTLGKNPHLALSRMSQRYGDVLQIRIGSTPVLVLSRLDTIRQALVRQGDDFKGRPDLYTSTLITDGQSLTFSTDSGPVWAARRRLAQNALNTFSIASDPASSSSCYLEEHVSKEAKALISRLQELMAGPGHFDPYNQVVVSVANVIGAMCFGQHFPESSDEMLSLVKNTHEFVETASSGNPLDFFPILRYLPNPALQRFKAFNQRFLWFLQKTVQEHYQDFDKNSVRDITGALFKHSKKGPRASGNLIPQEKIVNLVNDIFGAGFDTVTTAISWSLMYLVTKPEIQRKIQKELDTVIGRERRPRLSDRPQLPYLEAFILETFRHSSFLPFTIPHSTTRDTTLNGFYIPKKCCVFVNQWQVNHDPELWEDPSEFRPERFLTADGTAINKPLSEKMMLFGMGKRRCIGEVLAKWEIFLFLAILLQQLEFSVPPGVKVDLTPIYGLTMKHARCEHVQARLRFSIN
Summary of the method: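 Room-temperature CYP1A2 reaction with proluciferin substrate: compounds added from DMSO, 10 min preincubation, NADPH regeneration for 1 h. Luciferin detection reagent then added; luminescence recorded as RLU.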

[13] = target: Nuclear receptor subfamily 1 group I member 2 (Rattus norvegicus) (UniProt Q9R1A7); assay: Rat pregnane X receptor (rPXR) activation by small molecules, qHTS assay (AID 1346983); conditions: rPXR luciferase reporter cells, One-Glo luminescence, 24 h; max activation: active compounds read high; note: nearly all actives have a fitted effect of over 20% in size
Chain of Nuclear receptor subfamily 1 group I member 2 (Rattus norvegicus) (Q9R1A7 whole entry, looked up): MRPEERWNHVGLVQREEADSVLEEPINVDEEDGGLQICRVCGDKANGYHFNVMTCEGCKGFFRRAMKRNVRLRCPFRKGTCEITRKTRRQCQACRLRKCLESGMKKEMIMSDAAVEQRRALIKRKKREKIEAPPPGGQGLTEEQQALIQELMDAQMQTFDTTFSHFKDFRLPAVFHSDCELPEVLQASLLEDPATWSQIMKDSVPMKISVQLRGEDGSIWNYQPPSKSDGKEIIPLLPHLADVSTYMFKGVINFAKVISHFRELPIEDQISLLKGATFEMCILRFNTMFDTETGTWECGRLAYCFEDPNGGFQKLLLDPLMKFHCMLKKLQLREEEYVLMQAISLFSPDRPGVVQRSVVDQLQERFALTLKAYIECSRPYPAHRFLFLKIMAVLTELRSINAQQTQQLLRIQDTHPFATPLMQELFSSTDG
Summary of the method: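 Luminescent readout (One-Glo luciferase, 30 min room temperature) followed 24 hr compound treatment at 37 C of rPXR cells plated 2,000 per well and preincubated 5hr; qHTS format with compounds delivered in DMSO.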

[14] = target: Nuclear receptor subfamily 1 group I member 2 (Homo sapiens) (UniProt O75469); assay: CYP3A4 induction through human pregnane X receptor (PXR) by small molecules, qHTS assay (AID 1346984); note: nearly all actives have a fitted effect of over 40% in size
Summary of the method: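 Cells (DPX-2; HepG2 with PXR element plus CYP3A4-promoter luciferase) settled 5hr, then were treated 24hr at 37C. A 3hr, 3uM-final Luciferin-IPA step preceded luminescence measurement with One-Glo.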

[15] = target: Nuclear receptor subfamily 1 group I member 2 (Homo sapiens) (UniProt O75469); assay: Human pregnane X receptor (PXR) activation by small molecules, qHTS assay (AID 1346985); note: nearly all actives have a fitted effect of over 40% in size
Summary of the method: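 DPX-2 cells (HepG2 co-transfected with a PXR response element and a CYP3A4-promoter luciferase construct) were seeded at 2,000 per well, rested 5 hr at 37C, then exposed to DMSO-dissolved compounds for 24 hr. Activation was read as luciferase luminescence.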
% is set by controls: 0 for no effect and ±100 for the full control effect.

C=CC(=O)OCCOCCOCCOCCOC(=O)C=C
active: Potency [1] 54 µM | Potency [2] 68 µM | Potency [3] 9.74 µM and 12.1 µM | Potency [4] 30.8 µM and 27.1 µM
inactive: Potency [5] | Potency [6] | Potency [7] | Potency [8] | Potency [9]

CN1Cc2cc(C(=O)N3CCC(C4CCNCC4)CC3)ccc2NC(CC(=O)O)C1=O (configuration not stated)
inactive: Potency [1] | Potency [2] | Potency [10] | Potency [4] | Potency [5] | Potency [6] | Potency [7] | Potency [9] | Potency [11]

COc1cc(Cl)ccc1Oc1ccc(Cl)cc1Cl
active: Potency [5] 26.5 µM | Potency [7] 1.23 µM | Potency [8] 19.5 µM | Potency [12] 12.3 µM
inactive: Potency [1] | Potency [2] | Potency [3] | Potency [4] | Potency [6] | Potency [9]

CCn1cc(C(=O)O)c(=O)c2cnc(N3CCNCC3)nc21
inactive: Potency [1] | Potency [2] | Potency [3] | Potency [4] | Potency [5] | max activation [13] -1.76% | Potency [14] | Potency [15] | Potency [7] | Potency [12] | Potency [9] | Potency [11]

O[C@@H](COc1cccc2ncccc12)CN1CCN(C2c3ccccc3[C@@H]3[C@H](c4ccccc42)C3(F)F)CC1 (some centres not stated)
inactive: Potency [2] | Potency [3]
active: Potency [1] 23.7 µM | Potency [4] 21.1 µM | Potency [5] 1.19 µM | Potency [6] 11 µM | Potency [7] 21.9 µM | Potency [12] 15.5 µM | Potency [9] 10.7 µM

COS(=O)(=O)C(F)(F)F
inactive: Potency [1] | Potency [2] | Potency [10] | Potency [4] | Potency [6] | Potency [7] | Potency [8] | Potency [9] | Potency [11]

CCOC(=O)C1=C[C@]2(CC)CCCN3CCc4c(n1c1ccccc41)[C@@H]32
active: Potency [1] 26.6 µM | Potency [5] 2.37 µM | Potency [6] 2.75 µM | Potency [9] 0.151 µM
inactive: Potency [2] | Potency [3] | Potency [4] | Potency [7] | Potency [12]

c1ccc(-c2ccccn2)nc1
active: Potency [5] 24.3 µM | Potency [12] 71 µM
inactive: Potency [1] | Potency [2] | Potency [10] | Potency [4] | Potency [6] | Potency [7] | Potency [9] | Potency [11]

C[N+]1(CC2COC(c3ccccc3)(C3CCCCC3)O2)CCCCC1 (configuration not stated)
inactive: Potency [1] | Potency [2] | Potency [3] | Potency [4] | Potency [5] | max activation [13] -1.36% | Potency [14] | Potency [15] | Potency [7] | Potency [12]
active: Potency [6] 0.977 µM | Potency [9] 15.1 µM | Potency [11] 3.89 µM

CC[N+](C)(CC)CCOC(=O)C(O)(c1ccccc1)C1CCCCC1 (configuration not stated)
inactive: Potency [1] | Potency [2] | Potency [10] | Potency [4] | Potency [5] | Potency [8] | Potency [9]
active: Potency [6] 0.776 µM

O=CC1CC=CCC1 (configuration not stated)
active: Potency [6] 55.9 µM
inactive: Potency [1] | Potency [2] | Potency [10] | Potency [4] | Potency [5] | Potency [7] | Potency [9]

O=C(NCC1CN(c2ccc(N3CCOCC3=O)cc2)C(=O)O1)c1ccc(Cl)s1 (configuration not stated)
active: Potency [8] 9.77 µM
inactive: Potency [1] | Potency [2] | Potency [10] | Potency [4] | Potency [5] | Potency [6] | Potency [7] | Potency [11]

CC1=CC[C@H](C(C)C)C=C1
inactive: Potency [1] | Potency [2] | Potency [3] | Potency [4] | Potency [9]
active: Potency [5] 27.3 µM | Potency [6] 56.4 µM | Potency [7] 39.9 µM | Potency [8] 39.9 µM | Potency [11] 28.3 µM

O=C(c1ccc(F)cc1)C1CCN(CCn2c(=S)[nH]c3ccccc3c2=O)CC1
inactive: Potency [1] | Potency [2] | Potency [3] | Potency [4] | max activation [13] 1.09%
active: Potency [5] 10.6 µM | Potency [6] 4.36 µM | Potency [9] 0.601 µM

CCOC(=O)C(=O)CCc1ccccc1
active: Potency [7] 8.71 µM
inactive: Potency [1] | Potency [2] | Potency [10] | Potency [4] | Potency [12] | Potency [9] | Potency [11]

O=C1OC(=O)C2C3C=CC(C3)C12 (configuration not stated)
inactive: Potency [1] | Potency [2] | Potency [3] | Potency [4] | Potency [5] | Potency [6] | Potency [7] | Potency [9] | Potency [11]

CCCCCCCCCCCc1ccccc1
inactive: Potency [1] | Potency [2] | Potency [10] | Potency [4] | Potency [5] | Potency [6] | Potency [7] | Potency [8] | Potency [12] | Potency [11]

C=CC(=O)OCCOCCOC(=O)C=C
inactive: Potency [2] | Potency [5] | Potency [8] | Potency [9] | Potency [11]
active: Potency [1] 54.7 µM | Potency [10] 15.4 µM | Potency [4] 61.4 µM

c1cc(CCCc2ccncc2)ccn1
inactive: Potency [1] | Potency [2] | Potency [10] | Potency [4] | Potency [9]
active: Potency [5] 61.1 µM | Potency [6] 1.78 µM | Potency [7] 1.59 µM | Potency [8] 5.64 µM | Potency [12] 1.78 µM | Potency [11] 1 µM

CCOC(=O)c1cccnc1
inactive: Potency [1] | Potency [2] | Potency [10] | Potency [4] | Potency [5] | max activation [13] -3.51% | Potency [14] | Potency [15] | Potency [6] | Potency [7] | Potency [8] | Potency [9] | Potency [11]

— PubChem BioAssay (Tox21)
